In PubChem BioAssay one finds activation, outcome and inhibition data, which are given here for 16 compounds.

For assay [1], the system named is TRPC4 beta (transient receptor potential cation channel C4), mouse. Nature of the assay: activators of mouse TRPC4 channel, confirmation, cell-based, Fluo4 calcium, HEK293 TRPC4beta/mu-opioid, duplicates, 10 µM (AID 2426;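 active = fluorescence ratio normalized to control raised more than 50% in primary screen plus both repeat runs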;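 as to activation: percent rise of integrated ratio over buffer wells lacking compound which define 0%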). The following applies: Fluo4 calcium fluorescence, at 10 µM; hits give high values.
Assay [2] deals with transient receptor potential cation channel C4 beta (TRPC4), mouse. The experiment in a line: activators of mouse TRPC4 channel, confirmation, cell-based, second round, Fluo4, HEK293 TRPC4beta/mu-opioid, 1 µM (AID 2461;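 active = primary screen active and over 50% activation in each of two duplicate runs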;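 as to activation: 0% = wells without test compound as baseline of integrated fluorescence ratio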). The conditions noted are these: Fluo4 calcium fluorescence, at 1 µM; hits give high values.
Assay [3] concerns TRPC4 (transient receptor potential cation channel C4 beta), mouse. Nature of the assay: positive allosteric modulators of mouse TRPC4, confirmation, cell-based, second round, Fluo-4, HEK293 TRPC4beta/mu-opioid, 1 µM (AID 2554;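 active = primary screen hit whose fluorescence ratio, in both repeats, exceeds the weak agonist control mean by 3 SD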). The conditions noted are these: DAMGO EC20, Fluo-4 calcium flux, at 1 µM; hits give high values.
In assay [4] the test system is TRPC4 beta (transient receptor potential cation channel C4), mouse. The experiment in a line: positive allosteric modulators of mouse TRPC4, confirmation, cell-based, Fluo-4, HEK293 TRPC4beta/mu-opioid (AID 2555;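 active = primary screen hit whose calcium fluorescence ratio, in both repeats, exceeds the weak agonist control mean by 3 SD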). The conditions noted are these: DAMGO EC20, Fluo-4 calcium flux, at 10 µM; hits give high values.
The target of assay [5] is Short transient receptor potential channel 4 (Mus musculus) (UniProt Q9QUQ5). The experiment in a line: inhibitors of mouse TRPC4 channel, confirmation, cell-based, Fluo4, HEK293 TRPC4beta/mu-opioid (AID 2636;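 active = calcium signal cut by more than 3 SD below the full-agonist control yet still positive, in both repeats and the earlier primary screen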). The conditions noted are these: DAMGO, Fluo4 calcium flux, at 10 µM; hits give high values.
The target is the same in assay [6]. The experiment in a line: inhibitors of mouse TRPC4 channel, confirmation, cell-based, second round, Fluo4, HEK293 TRPC4beta/mu-opioid, 1 µM (AID 2637;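 active = calcium signal ratio cut to more than 3 SD under the fully stimulated control mean yet still positive, in both repeats and the primary screen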;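 as to inhibition: percent of integrated ratio relative to wells lacking test compound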). The following applies: Fluo4 calcium flux, DAMGO, at 1 µM; hits give high values.
Assay [7] has the same target. The experiment in a line: TRPC4 positive allosteric modulators, dose response, cell-based, HEK293 TRPC4/mu-opioid, Fluo-4 calcium, EC20 DAMGO (AID 434941).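 Also: calcium entry triggered by an EC20 dose of DAMGO at the co-expressed mu-opioid receptor.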
Assay [8] concerns the target Short transient receptor potential channel 6 (Mus musculus) (UniProt Q61143). The experiment in a line: inhibition of mouse TRPC6 channel, confirmation, selectivity assay for TRPC4 inhibitor project, cell-based, HEK293, membrane potential dye, duplicate (AID 434948;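 active = active in primary screen and both duplicates, each dropping signal beyond three positive-control SD with fluorescence still positive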). The conditions noted are these: HEK293 TRPC6, membrane potential dye fluorescence, at 10 µM, stimulated with maximal-effect acetylcholine; hits give high values.

Assay [9] shares this target. The experiment in a line: activation of mouse TRPC6 channel, confirmation, selectivity assay for TRPC4 activator project, cell-based, HEK293, membrane potential dye, duplicate (AID 434950;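 active = membrane potential signal rise above negative control mean plus 3 SD in both duplicates, also active in the earlier TRPC4 screen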;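 as to activation: 0% = buffer only wells and 100% = acetylcholine maximal-effect wells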). The conditions noted are these: HEK293 TRPC6, membrane potential fluorescence, at 10 µM; hits give high values.
For assay [10] the target is unchanged. Nature of the assay: TRPC6 potentiation by TRPC4 potentiator hits, confirmation, selectivity assay for TRPC4 potentiator project, HEK293 cells, membrane potential dye, duplicate (AID 434952;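 active = compound raising the membrane signal above positive-control mean plus 3 SD in both repeats, and a primary screen hit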). The conditions noted are these: HEK293 TRPC6, membrane potential dye fluorescence, at 10 µM, maximal acetylcholine added after compound; hits give high values.
Assay [11] addresses Short transient receptor potential channel 4 (Mus musculus) (UniProt Q9QUQ5). The experiment in a line: calcium flux activators in TRPC4/5HT1a cells, counter-screen for TRPC4 activator project, cell-based, second counter screen, HEK293 TRPC4/5HT1a, Fluo-4 (AID 434977;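 active = calcium signal rise above buffer-control mean plus 5 SD in both duplicates, and also a hit in the primary screen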;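 as to activation: plate controls were assay buffer for no effect and maximal serotonin response for full effect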). The conditions noted are these: Fluo-4 calcium flux, at 10 µM; hits give high values.
Assay [12] in a line: calcium flux inhibitors in TRPC4/5HT1a cells, confirmation, counter-screen for TRPC4 inhibitor project, cell-based, second counter screen, HEK293 TRPC4/5HT1a, Fluo-4 (AID 434978;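 active = primary screen active whose calcium signal fell more than 3 SD beyond the full-serotonin control mean in both duplicate plates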;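 as to outcome: serotonin given first at submaximal then at maximal dose after compound preincubation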). The conditions noted are these: Fluo-4 calcium flux, at 10 µM, serotonin added to trigger calcium flux; hits give high values.
Assay [13] has as its system TRPC4 (mouse), co-expressed with 5HT1a in HEK293. Nature of the assay: calcium flux potentiators in TRPC4/5HT1a cells, confirmation, counter-screen for TRPC4 potentiator project, cell-based, second counter screen, HEK293 TRPC4/5HT1a, Fluo-4 (AID 434979;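 active = signal rise over 3 SD above mean of control wells given weak agonist, in both repeats and first screen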). The following applies: Fluo-4 calcium flux, at 10 µM, serotonin added at its EC20 dose; hits give high values.
The nature of assay [14]: calcium flux activation in mu-opioid HEK293 cells, confirmation, counter-screen for TRPC4 activator project, cell-based, HEK293 mu-opioid receptor line (AID 449723;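 active = hit in primary screen, with calcium signal over 5 SD above buffer well mean in both duplicates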;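 also: counter screen cells carry the mu-opioid receptor alone and lack TRPC4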). The conditions noted are these: Fluo-4 calcium fluorescence, at 10 µM; hits give high values.
Assay [15] is described as follows: calcium flux enhancement in mu-opioid HEK293 cells, confirmation, counter-screen for TRPC4 allosteric potentiator project, cell-based, HEK293 mu-opioid receptor line (AID 449724;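 active = calcium signal rise more than 3 SD above the low-dose agonist control mean, in both duplicate plates and the primary screen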;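 also: HEK293 cells carrying mu-opioid receptor only with no TRPC4 channel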). The conditions noted are these: Fluo-4 calcium flux, at 10 µM, compound added before EC20 DAMGO stimulus; hits give high values.

For part of these data: Results with a measured potency or affinity are listed apart. The source made the active and inactive calls.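 The calls were made as follows, unless noted: active = earlier screen potentiator hit that boosts the TRPC4 ion channel at some dose, with a dose response; inactive = no potentiation, no dose response, or not a prior hit.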

Short transient receptor potential channel 4 (Mus musculus), sequence (Q9QUQ5 whole entry, looked up): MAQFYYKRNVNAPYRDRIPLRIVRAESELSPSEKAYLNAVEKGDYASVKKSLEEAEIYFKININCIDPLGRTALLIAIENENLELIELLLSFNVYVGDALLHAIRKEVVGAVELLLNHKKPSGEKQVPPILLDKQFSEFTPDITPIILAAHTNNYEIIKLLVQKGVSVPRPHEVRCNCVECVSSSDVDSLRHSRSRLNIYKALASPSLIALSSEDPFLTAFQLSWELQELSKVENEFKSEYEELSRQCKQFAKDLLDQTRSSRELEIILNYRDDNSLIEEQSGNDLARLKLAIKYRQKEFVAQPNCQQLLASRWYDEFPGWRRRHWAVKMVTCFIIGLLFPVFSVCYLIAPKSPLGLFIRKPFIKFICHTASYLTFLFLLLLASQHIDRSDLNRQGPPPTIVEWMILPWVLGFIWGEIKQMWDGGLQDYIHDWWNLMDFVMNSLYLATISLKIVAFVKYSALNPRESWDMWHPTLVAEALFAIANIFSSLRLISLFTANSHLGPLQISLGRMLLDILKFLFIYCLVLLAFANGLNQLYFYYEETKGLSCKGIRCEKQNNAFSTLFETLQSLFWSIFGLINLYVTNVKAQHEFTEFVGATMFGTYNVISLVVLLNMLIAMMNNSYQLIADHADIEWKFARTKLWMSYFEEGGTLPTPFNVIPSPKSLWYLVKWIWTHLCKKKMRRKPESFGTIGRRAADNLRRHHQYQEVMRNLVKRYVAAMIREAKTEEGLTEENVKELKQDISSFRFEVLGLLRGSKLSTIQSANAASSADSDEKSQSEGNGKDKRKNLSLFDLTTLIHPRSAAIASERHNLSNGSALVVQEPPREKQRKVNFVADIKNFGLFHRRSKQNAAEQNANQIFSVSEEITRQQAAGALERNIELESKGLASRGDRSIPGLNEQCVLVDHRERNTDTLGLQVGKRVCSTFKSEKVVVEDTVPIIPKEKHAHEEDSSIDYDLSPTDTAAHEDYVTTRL
Short transient receptor potential channel 6 (Mus musculus), sequence (Q61143 whole entry, looked up): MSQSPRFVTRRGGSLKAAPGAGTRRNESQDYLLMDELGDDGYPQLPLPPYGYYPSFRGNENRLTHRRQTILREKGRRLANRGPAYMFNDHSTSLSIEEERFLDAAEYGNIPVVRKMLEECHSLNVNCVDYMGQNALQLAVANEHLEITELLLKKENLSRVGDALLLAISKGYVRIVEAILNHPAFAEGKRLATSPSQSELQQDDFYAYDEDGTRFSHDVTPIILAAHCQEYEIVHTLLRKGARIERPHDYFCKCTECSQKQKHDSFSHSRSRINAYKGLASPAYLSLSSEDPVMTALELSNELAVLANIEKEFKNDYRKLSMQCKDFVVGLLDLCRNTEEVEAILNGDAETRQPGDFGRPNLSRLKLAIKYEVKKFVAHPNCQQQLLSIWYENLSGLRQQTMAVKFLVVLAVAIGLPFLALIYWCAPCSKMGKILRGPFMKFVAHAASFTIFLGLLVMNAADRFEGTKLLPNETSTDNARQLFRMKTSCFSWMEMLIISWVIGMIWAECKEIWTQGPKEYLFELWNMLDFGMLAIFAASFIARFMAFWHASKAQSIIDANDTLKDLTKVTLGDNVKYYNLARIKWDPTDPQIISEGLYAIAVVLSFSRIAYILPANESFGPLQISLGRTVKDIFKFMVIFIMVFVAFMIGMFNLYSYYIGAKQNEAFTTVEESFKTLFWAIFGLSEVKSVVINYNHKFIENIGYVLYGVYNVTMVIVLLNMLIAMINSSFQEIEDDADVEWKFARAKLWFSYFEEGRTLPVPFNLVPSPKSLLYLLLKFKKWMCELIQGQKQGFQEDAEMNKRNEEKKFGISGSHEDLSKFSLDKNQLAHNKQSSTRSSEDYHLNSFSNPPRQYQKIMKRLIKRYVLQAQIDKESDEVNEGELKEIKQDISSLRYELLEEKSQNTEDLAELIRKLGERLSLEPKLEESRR

Consider `O=C(C[n+]1cc2ccccc2c2ccccc21)c1ccccc1`, for which the activation in assay [1] is 212% (active); in assay [11] it was 27.6% (active). For the same compound, the result in [2], in assay [3], in assay [4], in assay [6], in assay [7] and in assay [9] was inactive. Further, the result in [10], in [13], in assay [14] and in assay [15] was inactive. Further, the results for the inhibition in assay [5], in assay [8] and in [12] were 94% (active), 29.5% (active) and 33.5% (active), respectively.

As to `Cc1ccc(C2(O)CN(c3ccccc3)C3=[N+]2CCS3)cc1` (stereo not given), the outcome in assay [1], in assay [2], in assay [3], in assay [4], in assay [7] and in [8] was inactive. For the same compound, the outcome in assay [10], in assay [11], in assay [12], in assay [13], in assay [14] and in [15] was inactive. Besides, the inhibition was 97% (active) in assay [5] and 79% (active) in [6]. Further, in assay [9], the activation was 48% (active).

`COc1cccc(-c2nn(-c3ccccc3)cc2CN(C)C(C)c2ccncn2)c1` (stereo not given): the outcome in [1], in [2], in assay [3], in [4], in assay [6] and in [7] was inactive. Also, the compound was called inactive in assay [8], in assay [10], in assay [11], in assay [12], in [13] and in [14]. Moreover, in assay [15], the result was inactive. Besides, the inhibition in [5] is 93% (active). Further, the activation in assay [9] was 41% (active).

`O=C(NC(=S)NNC(=O)c1ccco1)c1ccc(Br)cc1`: the activation is 149% (active) in [1], 32.5% (active) in assay [9] and 22.9% (active) in assay [11]. Also, the result in assay [2], in assay [3], in assay [4], in assay [5], in assay [6] and in assay [7] was inactive. Besides, the compound was called inactive in assay [8], in assay [10], in [12], in assay [13], in assay [14] and in assay [15].

Turning to `Cc1ccc2c(nc3s/c(=C\c4ccc(-c5ccccc5C(=O)O)o4)c(=O)n32)c1C`, the activation is 232% (active) in assay [1], 805% (active) in [9], 182% (active) in assay [11] and 203% (active) in [14]. Also, the outcome in [2], in assay [3], in assay [4], in assay [5], in assay [6] and in assay [7] was inactive. The outcome in [8], in [10], in assay [13] and in assay [15] was inactive. The inhibition in [12] is 28.9% (active).

Take `Cc1ccc(S(=O)(=O)Nc2cccc(C(=O)NCC(c3ccco3)N3CCCC3)c2)cc1F` (stereo not given): the activation in assay [1] is 58% (active); in [9] it was 31.5% (active). For the same compound, the result in assay [2], in assay [3], in assay [4], in [5], in assay [7] and in [8] was inactive. The result in [10], in [11], in assay [12], in assay [13], in assay [14] and in assay [15] was inactive. Besides, the inhibition in assay [6] was 67% (active).

Consider `CCOC(=O)C1(CC2CC2)CCN(Cc2ccc3cccc(F)c3n2)CC1`, for which the activation in assay [1] is 129% (active); in [9], 50.5% (active); in assay [11] it was 19.5% (active). In addition, the outcome in assay [2], in [3], in [4], in [6], in assay [7] and in assay [8] was inactive. Moreover, the outcome in assay [10], in [13], in [14] and in [15] was inactive. Moreover, the inhibition in assay [5] was 89% (active); in assay [12] it was 30.9% (active).

Take `CN(C)C(CNC(=O)C1CCN(S(=O)(=O)c2cccc(C(F)(F)F)c2)CC1)c1ccccc1` (stereo not given): the result in assay [1], in assay [2], in assay [3], in assay [4], in assay [5] and in assay [7] was inactive. Further, the compound was classed as inactive in [8], in assay [9], in assay [10], in assay [11], in assay [12] and in assay [13]. The outcome in [14] and in assay [15] was inactive. Further, in assay [6], the inhibition was 85% (active).

As for `O=c1c2ccccc2[nH]c(=S)n1Cc1cccnc1`, the result in assay [1], in assay [2], in [3], in [4], in assay [6] and in assay [7] was inactive. Moreover, the result in assay [8], in assay [9], in assay [10], in [11], in assay [12] and in assay [13] was inactive. In addition, the outcome in assay [14] and in assay [15] was inactive. The inhibition in [5] is 94% (active).

As to `CC1CC(C)(C)N(C(=O)CN2C(=O)c3ccccc3C2=O)c2ccccc21` (stereo not given), the activation was 149% (active) in assay [1], 51.5% (active) in [9], 23.1% (active) in [11] and 62.6% (active) in assay [14]. The result in [2], in assay [3], in assay [4], in assay [6], in [7] and in assay [8] was inactive. The outcome in assay [10], in assay [12], in [13] and in assay [15] was inactive. Besides, in [5], the inhibition was 73% (active).

Consider `CCOC(=O)C1(CCc2ccccc2)CCN(Cc2ccc(O)cc2)CC1`, for which the result in assay [1], in assay [2], in [3], in [4], in assay [6] and in assay [7] was inactive. Also, the result in [8], in assay [10], in assay [11], in assay [12], in [13] and in assay [14] was inactive. Also, the result in assay [15] was inactive. In addition, in assay [5], the inhibition was 88% (active). The activation in assay [9] is 69% (active).

Turning to `CN(C)C(CNC(=O)Cc1cccc(C(F)(F)F)c1)c1ccccc1` (stereo not given), the results for the activation in assay [1], in [2] and in assay [9] were 129% (active), 142% (active) and 31% (active), respectively. Besides, the outcome in assay [3], in assay [4], in [5], in assay [6], in assay [7] and in assay [8] was inactive. The result in assay [10], in assay [11], in assay [12], in assay [13], in [14] and in assay [15] was inactive.

`OC(CNC1CCCc2ccccc21)COc1c(Cl)cccc1Cl` (stereo not given): the activation in assay [1] is 86% (active); in [9], 101% (active); in [11] it was 9.49% (active); in [14] it was 14.8% (active). Also, the outcome in [2], in assay [3], in assay [4], in assay [5], in assay [7] and in assay [8] was inactive. Further, the outcome in [10], in [13] and in assay [15] was inactive. For the same compound, the inhibition was 52% (active) in assay [6] and 35.9% (active) in assay [12].

As for `C/C=C(\C)CN1CCC(n2nccc2NC(=O)CCc2ccccc2)CC1`, the outcome in [1], in assay [2], in assay [3], in assay [4], in assay [7] and in [8] was inactive. The result in assay [10], in assay [11], in [12], in assay [13], in assay [14] and in [15] was inactive. Further, the inhibition in [5] is 97% (active); in [6] it was 86% (active). Also, the activation in assay [9] was 58.5% (active).

Turning to `Clc1ccc(COn2c(-c3ccc(Cl)cc3Cl)nc3ncccc32)cc1`, the activation was 74% (active) in assay [1] and 54% (active) in [9]. Also, the outcome in [2], in assay [3], in assay [4], in assay [5], in assay [6] and in assay [7] was inactive. The compound was classed as inactive in assay [8], in assay [10], in assay [11], in assay [12], in [13] and in assay [14]. In addition, the outcome in assay [15] was inactive.

As for `Cc1onc(-c2ccccc2)c1C(=O)NNC(=S)NC(=O)/C=C/c1ccccc1`, the outcome in assay [1], in [2], in [3], in [4], in assay [6] and in [7] was inactive. The result in assay [8], in [10], in assay [13] and in assay [15] was inactive. Also, the inhibition in [5] was 77% (active); in assay [12], 19.2% (active). Further, the activation in [9] was 32.5% (active); in [11], 39.7% (active); in assay [14] it was 14.8% (active).
